# In PubChem BioAssay (NCI):
# Several values for one entry are separate records, joined by “and”; a condition that tells them apart may be missing. Equal entries are not always repeated. The panel holds about 83,000 compounds, 20% with a hit somewhere; the sample as a whole holds those more often.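 96-well plates, one dose, 48 hours. Percent growth reported; active if below 10.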 Activity calls are given as the source filed them.
# Assays:
# Experiment in all cases: NCI-60 one-dose screen, 48 h (100 = growth as untreated, 0 = no growth, -100 = all killed)
# [1] = tested on: SR leukemia
# [2] = tested on: RPMI-8226 leukemia; conditions: 10 µM unless noted
# [3] = tested on: OVCAR-8 ovarian
# [4] = tested on: OVCAR-5 ovarian
# [5] = tested on: OVCAR-4 ovarian
# [6] = tested on: SK-OV-3 ovarian; conditions: 10 µM unless noted
# [7] = tested on: IGROV1 ovarian
# [8] = tested on: OVCAR-3 ovarian
# [9] = tested on: HS 578T breast
# [10] = tested on: NCI/ADR-RES ovarian
structure (smiles),measurement,setting,value
COc1ccccc1OCC(O)CO (stereo not drawn),growth,[1]; 10 µM unless noted,116% (inactive) and 124% (inactive)
same,growth,[2],76.7% (inactive)
same,growth,[3]; 10 µM unless noted,115% (inactive) and 104% (inactive)
same,growth,[4]; 10 µM unless noted,103% (inactive)
same,growth,[5]; 10 µM unless noted,110% (inactive) and 101% (inactive)
same,growth,[6],106% (inactive) and 121% (inactive)
same,growth,[7]; 10 µM unless noted,123% (inactive) and 114% (inactive)
same,growth,[8]; 10 µM unless noted,107% (inactive) and 125% (inactive)
same,growth,[9]; 10 µM unless noted,61.7% (inactive) and 107% (inactive)
same,growth,[10]; 10 µM unless noted,100% (inactive) and 107% (inactive)
Nc1ccccc1SC(CC(=O)c1ccccc1)c1cccc([N+](=O)[O-])c1 (stereo not drawn),growth,[1]; 10 µM unless noted,70.2% (inactive) and 2.4% (active)
same,growth,[2],-30.1% (active) and -4.39% (active)
same,growth,[3]; 10 µM unless noted,87.9% (inactive) and 92.8% (inactive)
same,growth,[4]; 10 µM unless noted,105% (inactive) and 119% (inactive)
same,growth,[5]; 10 µM unless noted,89% (inactive) and 74.5% (inactive)
same,growth,[6],104% (inactive) and 109% (inactive)
same,growth,[7]; 10 µM unless noted,127% (inactive) and 96.5% (inactive)
same,growth,[8]; 10 µM unless noted,104% (inactive) and 66.5% (inactive)
same,growth,[9]; 10 µM unless noted,106% (inactive) and 110% (inactive)
same,growth,[10]; 10 µM unless noted,91.4% (inactive) and 92.9% (inactive)
C/C=C/C(=O)OCCCCCCCCCCCC,growth,[1]; 10 µM unless noted,83.4% (inactive)
same,growth,[2],99.9% (inactive)
same,growth,[3]; 10 µM unless noted,90.5% (inactive)
same,growth,[4]; 10 µM unless noted,99.2% (inactive)
same,growth,[5]; 10 µM unless noted,113% (inactive)
same,growth,[6],97.5% (inactive)
same,growth,[7]; 10 µM unless noted,111% (inactive)
same,growth,[8]; 10 µM unless noted,106% (inactive)
same,growth,[9]; 10 µM unless noted,107% (inactive)
same,growth,[10]; 10 µM unless noted,106% (inactive)
COc1cc([C@@H]2c3cc4c(cc3[C@H](O)[C@H]3COC(=O)[C@@H]23)OCO4)cc(OC)c1OC,growth,[1]; 10 µM unless noted,6.02% (active) and -8.59% (active)
same,growth,[2],25.8% (inactive) and -19.7% (active)
same,growth,[3]; 10 µM unless noted,11.5% (inactive) and 18.9% (inactive)
same,growth,[4]; 10 µM unless noted,24.3% (inactive) and 30.4% (inactive)
same,growth,[5]; 10 µM unless noted,34.2% (inactive) and 35.6% (inactive)
same,growth,[6],33% (inactive) and 3.05% (active)
same,growth,[7]; 10 µM unless noted,-2.37% (active) and -41.6% (active)
same,growth,[8]; 10 µM unless noted,29% (inactive) and -49.9% (active)
same,growth,[9]; 10 µM unless noted,-47.7% (active)
same,growth,[10]; 10 µM unless noted,5.58% (active) and -30.9% (active)
ON=C(C1CCCCC1)C1CCCCC1,growth,[1]; 10 µM unless noted,97.2% (inactive)
same,growth,[2],105% (inactive)
same,growth,[3]; 10 µM unless noted,107% (inactive)
same,growth,[4]; 10 µM unless noted,89.5% (inactive)
same,growth,[5]; 10 µM unless noted,107% (inactive)
same,growth,[6],106% (inactive)
same,growth,[7]; 10 µM unless noted,102% (inactive)
same,growth,[8]; 10 µM unless noted,105% (inactive)
same,growth,[9]; 10 µM unless noted,101% (inactive)
same,growth,[10]; 10 µM unless noted,103% (inactive)
CC1(C)CC(=O)NC1=O,growth,[1]; 10 µM unless noted,95.9% (inactive)
same,growth,[2],108% (inactive)
same,growth,[3]; 10 µM unless noted,98.9% (inactive)
same,growth,[4]; 10 µM unless noted,94.8% (inactive)
same,growth,[5]; 10 µM unless noted,102% (inactive)
same,growth,[6],104% (inactive)
same,growth,[7]; 10 µM unless noted,110% (inactive)
same,growth,[8]; 10 µM unless noted,103% (inactive)
same,growth,[9]; 10 µM unless noted,112% (inactive)
same,growth,[10]; 10 µM unless noted,103% (inactive)
S=c1nc[nH]c2nc[nH]c12,growth,[1]; 10 µM,18.1% (inactive)
same,growth,[1]; 50 µM,26.6% (inactive)
same,growth,[2],24.9% (inactive)
same,growth,[3]; 10 µM,26.6% (inactive)
same,growth,[3]; 50 µM,24% (inactive)
same,growth,[4]; 10 µM,44.7% (inactive)
same,growth,[4]; 50 µM,31.3% (inactive)
same,growth,[5]; 10 µM,50.2% (inactive)
same,growth,[5]; 50 µM,30.9% (inactive)
same,growth,[6],36.2% (inactive)
same,growth,[7]; 10 µM,70.5% (inactive)
same,growth,[7]; 50 µM,32.3% (inactive)
same,growth,[8]; 10 µM,29.6% (inactive)
same,growth,[8]; 50 µM,23.3% (inactive)
same,growth,[9]; 10 µM,54.6% (inactive)
same,growth,[9]; 50 µM,43.7% (inactive)
same,growth,[10]; 10 µM,22.8% (inactive)
same,growth,[10]; 50 µM,24.9% (inactive)
CC(C)(C)OC(=O)CC1(O)CCCCC1,growth,[1]; 10 µM unless noted,105% (inactive)
same,growth,[2],107% (inactive)
same,growth,[3]; 10 µM unless noted,108% (inactive)
same,growth,[4]; 10 µM unless noted,115% (inactive)
same,growth,[5]; 10 µM unless noted,97.9% (inactive)
same,growth,[6],105% (inactive)
same,growth,[7]; 10 µM unless noted,114% (inactive)
same,growth,[8]; 10 µM unless noted,108% (inactive)
same,growth,[9]; 10 µM unless noted,102% (inactive)
same,growth,[10]; 10 µM unless noted,107% (inactive)
CC(C)(C)C1CCC(=NO)CC1 (stereo not drawn),growth,[1]; 10 µM unless noted,116% (inactive)
same,growth,[2],92.5% (inactive)
same,growth,[3]; 10 µM unless noted,91.9% (inactive)
same,growth,[4]; 10 µM unless noted,90.3% (inactive)
same,growth,[5]; 10 µM unless noted,97.3% (inactive)
same,growth,[6],101% (inactive)
same,growth,[7]; 10 µM unless noted,99.5% (inactive)
same,growth,[8]; 10 µM unless noted,104% (inactive)
same,growth,[9]; 10 µM unless noted,102% (inactive)
same,growth,[10]; 10 µM unless noted,103% (inactive)
CN1C2C=CC(=O)C1C1C(=O)N(c3ccccc3)C(=O)C12 (stereo not drawn),growth,[1]; 10 µM unless noted,67.5% (inactive)
same,growth,[2],37.5% (inactive)
same,growth,[3]; 10 µM unless noted,69.9% (inactive)
same,growth,[4]; 10 µM unless noted,102% (inactive)
same,growth,[5]; 10 µM unless noted,76.4% (inactive)
same,growth,[6],105% (inactive)
same,growth,[7]; 10 µM unless noted,-9.22% (active)
same,growth,[8]; 10 µM unless noted,47.1% (inactive)
same,growth,[9]; 10 µM unless noted,77.5% (inactive)
same,growth,[10]; 10 µM unless noted,92.6% (inactive)
Cc1ccc(N)cc1S(=O)(=O)O,growth,[1]; 10 µM unless noted,89.6% (inactive) and 90.4% (inactive)
same,growth,[2],103% (inactive) and 102% (inactive)
same,growth,[3]; 10 µM unless noted,108% (inactive) and 100% (inactive)
same,growth,[4]; 10 µM unless noted,108% (inactive) and 125% (inactive)
same,growth,[5]; 10 µM unless noted,104% (inactive)
same,growth,[6],106% (inactive) and 116% (inactive)
same,growth,[7]; 10 µM unless noted,109% (inactive) and 113% (inactive)
same,growth,[8]; 10 µM unless noted,108% (inactive) and 117% (inactive)
same,growth,[9]; 10 µM unless noted,100% (inactive) and 94.9% (inactive)
same,growth,[10]; 10 µM unless noted,106% (inactive) and 113% (inactive)
